# Screening results as filed in PubChem.
# FLuc counter: firefly luciferase modulation, counter-screen for miR-21 project | Potency, µM (highest dose often 57.5 µM), inactives show at the highest dose activity change, negative = inhibition, usual class: inhibitors | hit rate 6.9% among 360,000 | purified FLuc, Km substrates, luminescence inhibition | P08659;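 also: plate controls were vehicle for no effect and reference inhibitor for full effect; nearly all actives have a fitted effect of over 55% in size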
# Target sequence (P08659 whole entry, looked up): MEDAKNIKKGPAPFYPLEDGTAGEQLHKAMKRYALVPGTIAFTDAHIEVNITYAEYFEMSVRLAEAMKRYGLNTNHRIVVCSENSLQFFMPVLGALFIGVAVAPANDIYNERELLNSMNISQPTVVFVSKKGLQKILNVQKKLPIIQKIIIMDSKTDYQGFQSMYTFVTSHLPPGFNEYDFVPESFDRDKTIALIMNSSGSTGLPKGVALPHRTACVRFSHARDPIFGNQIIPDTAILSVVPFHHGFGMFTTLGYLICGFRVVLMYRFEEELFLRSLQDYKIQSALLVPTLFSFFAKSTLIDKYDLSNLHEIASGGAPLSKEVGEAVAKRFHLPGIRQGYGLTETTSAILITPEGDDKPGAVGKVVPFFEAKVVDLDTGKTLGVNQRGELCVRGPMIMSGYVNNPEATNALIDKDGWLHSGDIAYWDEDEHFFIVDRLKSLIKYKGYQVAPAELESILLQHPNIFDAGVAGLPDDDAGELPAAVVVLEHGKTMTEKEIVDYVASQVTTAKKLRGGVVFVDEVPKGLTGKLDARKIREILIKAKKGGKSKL
#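 Purified P. pyralis luciferase (10nM final) with 10uM D-luciferin and 10uM ATP (Km levels) in 50mM Tris acetate pH 7.5, 10mM Mg acetate, 0.01% Tween-20, 0.05% BSA; qHTS 6-point titration, ~60 µM downward; luminescence read.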
# SMN2 splice up: enhancers of SMN2 splice variant expression; Potency, µM (titrated, usually from 46.1 µM), for the others: at the top dose activity change, positive = activation, usual class: activators; hit rate 2.8% among 210,000; HEK293 SMN2-luciferase splicing reporter, luminescence, 30-36 h; also: % of control where 0% means no effect; nearly all actives have a fitted effect of over 55% in size
#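 HEK293 cells carry an SMN2 […]–luciferase reporter in which exon 7 inclusion puts luciferase in frame. Cells were plated 10-12 h before compound addition, then incubated 30-36 h at 37C. ONE-Glo luminescence was read; sodium butyrate at 4.5 mM final served as control.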
# NPC1 prom act: activators of NPC1 promoter. Huh7 NPC1 promoter luciferase reporter, 24 h. hit rate 2.4% among 320,000. Potency, µM (top dose mostly 9.22 µM), for the others: at the highest dose activation, usual class: activators; also: % of control where 0% means no effect; nearly all actives have a fitted effect of over 60% in size
#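 Huh7 reporter cells (NPC1 promoter driving luciferase) are dosed with compound for 24 h at 37 °C, 5% CO2; luciferase detection reagent is then added and luminescence measured after 10 min at ambient temperature.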
# Rab9 prom act: activators of Rab9 promoter; Huh7 Rab9 promoter-luciferase reporter, luminescence, 24 h; Potency, µM (titrated, usually from 9.22 µM), for the others: top-dose activation, negative = inhibition, most hits filed as activators; hit rate 2.8% among 320,000; AID 485297; also: % of control where 0% means no effect; nearly all actives have a fitted effect of over 60% in size
#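 Luminescence read-out: Huh7 cells stably expressing Rab9-luciferase, treated 24 h with compound at 37 °C, then lysed with luciferase reagent for 10 min at ambient before reading.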
# ELG1 genotoxic: inducers of genotoxicity in HEK293T ELG1-luciferase cells; hit rate 1.3% among 330,000; HEK293T ELG1-luciferase reporter, luminescence, 16 h; Potency, µM (highest dose often 46 µM), for inactives: at the highest dose activity change, positive = activation, actives largely listed as activators; AID 504466; also: % of control where 0% means no effect; nearly all actives have a fitted effect of over 60% in size
#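 HEK293T cells expressing luciferase-tagged ELG1 were treated with compound or DMSO for 16 hr at 37°C. Luciferase activity was then read after 30 min with ONE-Glo at room temperature; rising signal flags genetic stress.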
# An asterisk follows results filed as active; ? = inconclusive; · = no result given; [ ] = remark or other dose. Sampled rows, rich in hits. Any-hit rate of the full collection: about 7.4%. Calls follow the shape of the dose curve; as a rule, active = well fitted curve in the direction sought with a large enough effect; inconclusive = small, poorly fitted or top-dose-only effect, or another doubt; inactive = no such curve, though single readings can be large; an effect the other way counts as inactive or inconclusive. Potency is read from the fitted curve at half-maximal effect.
SMILES,FLuc counter,SMN2 splice up,NPC1 prom act,Rab9 prom act,ELG1 genotoxic
O=C(CN1C(=O)NC2(CCCCC2)C1=O)Nc1nc2c(F)cc(F)cc2s1,-12%,·,2%,3%,1%
Nc1nnc(COc2ccc(Br)cc2Br)s1,8.5µM*,?,?,?,?
CNC(=O)Nc1ccc(C2SCCS2)cc1,17µM*,·,18%,4%,9%
CC(C)NC(=O)C1CCC(Cn2c(=O)c3sccc3n(CC(=O)Nc3ccccc3)c2=O)CC1 (stereo not given),0%,·,·,·,·
O=C(N/N=C/c1cccc(OCc2ccccc2)c1)c1ccc(Br)cc1,-9%,-4%,3%,6%,1%
CN(C(=O)c1ccco1)c1nc2c(s1)CCCC2,2.4µM*,14µM*,0.71µM*,0.89µM*,?
Cc1cc(C)c(C)c(S(=O)(=O)NCc2ccc(C(=O)N3CCN(C)CC3)cc2)c1C,3%,·,3%,-12%,-4%
CC(C)c1ccc(NC2CCCN(C(=O)CCN3CCOCC3)C2)cc1 (stereo not given),1%,·,-2%,-1%,-1%
CCOC(=O)CC1=NN(c2ccccc2)C(=O)/C1=C\c1ccc(N(C)C)cc1,11µM*,16%[1.84 µM],-11%,-3%,3%
CN1C(=O)c2ccc(N3CCCC3)cc2C1=O,?,-17%,15%,7%,?
Cc1ccc(C)c(S(=O)(=O)N2CCN(CC(=O)NC(C)c3ccccc3)CC2)c1 (stereo not given),10%,·,0%[1.84 µM],-3%,1%
Cc1[nH]c2ccc(C(=O)OC(C)C(=O)NC3(C#N)CCCCC3)cc2c1C (stereo not given),-2%,·,-2%,-1%,2%
CC(=O)Nc1ccc2nc3c(=O)[nH]c(=O)[nH]c3nc2c1,-3%,5%,·,·,·
COc1cc(OC)c(OC)cc1/C=C1\SC(N2CCCCC2)=NC1=O,3.8µM*,·,-2%,-2%,9%
CN(C)C(=O)c1ccc2c(c1[N+](=O)[O-])C(=O)c1ccccc1C2=O,4%,11µM*,?,?,8%
Cc1cccc2nc(Cn3c(=O)n(-c4ccccc4)c(=O)c4c5c(sc43)CCC5)cc(=O)n12,6%,9%,·,·,·
N#Cc1c(-c2ccccc2)nc(SCC(=O)Nc2ccccc2)[nH]c1=O,0%,13%,-3%,-10%,0%
Cc1nn2cc(-c3cccc(Cl)c3)cnc2c1Cl,-20%,13µM*,-12%,?,18%
COc1ccc(CCNC(=O)c2ccc(Cn3c(=O)c4ccccc4n(Cc4ccc(F)cc4Cl)c3=O)cc2)cc1OC,-2%,0%,·,·,·
Cc1ccc(S(=O)(=O)N2CCN(C(=O)c3ccccc3OCc3c(C)noc3C)CC2)cc1,11%,·,-3%,2%,5%
Cc1ccc(-c2nnc(-c3ccccc3)o2)cc1,2.7µM*,2.8µM*,3.2µM*,1.4µM*,?
O=C(Nc1cccc(NC(=O)c2cccs2)c1)c1ccco1,?,?,9%,-1%,0%
COc1ccc(-c2noc(CSc3nc4ccccc4[nH]3)n2)cc1,2%,0%,·,·,·
C=Cc1ccc(N=Cc2c(O)ccc3ccccc23)cc1,19µM*,·,-3%,-3%,-2%
COc1ccc(/C(C)=N\NC(=O)CSc2nnc(C)s2)cc1,-17%,1%,-1%,0%,4%
SMILES,FLuc counter,SMN2 splice up,NPC1 prom act,Rab9 prom act,ELG1 genotoxic
C=CCSc1n[nH]c(-c2ccc(OCCCC)cc2)n1,15µM*,?,?,?,18µM*
Cc1ccc(S(=O)(=O)N(CCc2ccccc2)CC(=O)Nc2cc(C)ccc2C)cc1,1%,·,·,·,·
NNC(=O)[C@H](Cc1ccccc1)NC(=O)NCCc1ccccc1,4%,·,-4%,-1%[1.84 µM],5%
O=C(NNC1CC(=O)N(c2ccccc2)C1=O)c1ccc(COc2ccccc2Cl)o1 (stereo not given),17µM*,5%,0%,2%,2%
CCc1ccc2oc(-c3cc(N)ccc3Cl)nc2c1,0.24µM*,?,4µM*,2.5µM*,2.1µM*
NC(=O)c1c(NC(=O)c2ccccc2Cl)sc2c1CCC2,15µM*,·,?,?,?
COc1cc(/C=C2/C(=O)NN(c3ccc(Cl)cc3)C2=O)cc(Br)c1O,27µM*,·,1%,0%,-4%
Clc1ccc(/C=N/Nc2nc(Cl)nc3ccccc23)cc1,13µM*,29%,3%,15%,?
CCSc1nnc(NC(=O)c2cc(C)nc3ccccc23)s1,4%,-4%,-3%,-5%,0%
O=C(Nc1sc2c(c1C(=O)c1ccccc1)CCCC2)c1cccnc1,-1%,-7%,-1%,0%,0%
CCOC(=O)N1CCN(C(=O)CSc2nnc(COc3ccccc3)o2)CC1,3%,4µM*,-1%,0%,0%
COc1ccc(O)c(C(=O)CC(=O)c2ccccc2C)c1,?,·,?,3.2µM*,?
CC(=O)Nc1ccc(C(=O)/C=C/c2ccco2)cc1,9.5µM*,16%,13%,22%,11%
Cc1cc2c(cc1S(=O)(=O)CCC(=O)NCCc1ccccc1)OCC(=O)N2,1%,·,-1%,1%,1%
O=C(O)c1cc(N/N=C/c2ccncc2)ccc1Cl,9.5µM*,·,18%,20%,0%
O=C(Nc1ccc(N2CCOCC2)cc1)c1cc2c(s1)CCCCC2,19µM*,-16%,-1%,-9%,2%
c1ccc(-n2ncc3c(NCc4cccnc4)ncnc32)cc1,17µM*,38%,?,?,?
CC(OC(=O)c1ccc(O)cc1)C(=O)Nc1nc(-c2ccccc2)cs1 (stereo not given),-24%,·,13%,4%,-3%
Cc1ccc(-c2nc3cc(N)ccc3o2)cc1Br,1.9µM*,·,1.3µM*,1.8µM*,2.9µM*
Cc1ccc(Nc2nnc(SCC(=O)NCc3ccco3)s2)cc1,13µM*,8%,21%,6%,1%
COc1cccc(NC(=O)Nc2cc(C)ccc2F)c1,24µM*,22%,29%,20%,7%
CSCCC(=O)NC1CCCN(CCc2ccccc2)C1 (stereo not given),1%,·,-2%,-1%,0%
CC(C)/C=N/NC(=O)c1cccc(N2CCCC2=O)c1,0%,6%,-7%,-5%,7%
O=C(NNc1ccccc1)Nc1ccccc1F,19µM*,·,1%,-5%,4%
O=C(c1ccccc1)N1CCN(c2ncnc3c(-c4ccccc4)nsc23)CC1,4%,·,-4%,-5%,-11%
COc1ccc(C2CC(=O)c3cc(-c4nc(-c5cccc(Cl)c5)cs4)c(=O)[nH]c3C2)cc1OC (stereo not given),8%,2%,·,·,·
CC(C)(C)c1ccc(/C=C/C(=O)N2CCOCC2)cc1,11µM*,3.2µM*,?,?,?
C=CCOc1cccc(CNc2cccc(C(=O)O)c2)c1,9.5µM*,·,?,?,16%
